# Test results taken from PubChem BioAssay (Tox21).
# Records with an inconclusive call do not appear. Entries that show only a call come without a potency. The source made the active and inactive calls. Calls follow the shape of the dose curve; as a rule, active = well fitted cell-killing curve with a large enough effect in the repeat runs; inconclusive = weak or mixed curves; inactive = flat fitted curve, though single readings scatter.
# Test: qHTS RealTime-Glo MT Cell Viability Assay in HepG2 cells - 32 hour (AID 1224877); also: nearly all actives have a fitted effect of over 55% in size
# Conditions: RealTime-Glo luminescence; series mostly up to 76.8 µM
# From the text: U.S. Tox21 Program National Center for Advancing Translational Sciences [NCATS] NIH Chemical Genomics Center [NCGC] U.S. Environmental Protection Agency [EPA] National Institutes of Environmental Health Sciences [NIEHS] National Toxicology Program [NTP] U.S. Food and Drug Administration [FDA] Tox21 Assay Overview: Measure of cell viability is critical in the cell-base assay. Analysis of cell viability is necessary for the characterization of cell responses to cytotoxic drugs and environmental stress. A RealTime-Glo MT Cell Viability Assay to monitor cell viability in real time of continues cell culture during 40 hours of compound treatment was used to screen Tox21 10K library compounds in HepG2 cells. The RealTime-Glo MT Cell Viability Assay is a nonlytic, homogeneous, bioluminescent method to measure cell viability in real time using a simple, plate-based method. The assay involves adding NanoLuc luciferase and a cell-permeant prosubstrate to cells in culture. Viable cells reduce the proprietary prosubstrate to generate a substrate for NanoLuc luciferase. This substrate diffuses from cells into the surrounding culture medium, where it is rapidly used by the NanoLuc Enzyme to produce a luminescent signal. The signal correlates with the number of viable cells, making the assay well suited for cytotoxicity studies.
# Tox21 Assay Protocol Summary: The mixture of HepG2 cell suspension and reagents were dispensed at 600cells/6 ul/well in 1536-well tissue culture treated black solid bottom plates using a Multidrop dispenser. After the assay plates were incubated at a 37 C/5% CO2 incubator for 5 hours, 23 nL of compounds dissolved in DMSO, positive and negative controls was transferred to the assay plate by a pintool work station. The plates were incubated at 37 C for 40 hours. The luminescence intensity were measured at 0h, 8h, 16h, 24h, 32h and 40h time points using ViewLux plate reader during compound treatment.
# Potency is read from the fitted curve at half-maximal effect.
Structure (SMILES),Potency,"activity change, negative = cytotoxic"
C[C@@H]1C[C@H]2[C@@H]3CCC4=CC(=O)C=C[C@]4(C)[C@@]3(F)[C@@H](O)C[C@]2(C)[C@@]1(O)C(=O)COC(=O)c1ccncc1,inactive,–
CN(C)CCN(Cc1ccc(Cl)cc1)c1ccccn1,inactive,–
NCC(=O)O,–,0.863% [at 15.8 µM] (inactive)
CCCCCCCCCCCC(=O)OC[C@@H](O)[C@H]1OC[C@H](OCCO)[C@H]1OCCO,inactive,–
NS(=O)(=O)c1ccc(N2CCCCS2(=O)=O)cc1,inactive,–
COc1cc(C(=O)OCCCN2CCCN(CCCOC(=O)c3cc(OC)c(OC)c(OC)c3)CC2)cc(OC)c1OC,inactive,–
CCOC(=O)COC(=O)c1cc(Oc2ccc(C(F)(F)F)cc2Cl)ccc1[N+](=O)[O-],inactive,–
CCN(CC)c1ccc(C(=C2C=CC(=[N+](CC)CC)C=C2)c2cc(S(=O)(=O)O)ccc2S(=O)(=O)[O-])cc1,inactive,–
CCN(CC)CCOC(=O)C(Cc1cccc2ccccc12)CC1CCCO1 (stereo not given),inactive,–
CC(C)CC(=O)C1C(=O)c2ccccc2C1=O,inactive,–
CC(CC=O)c1ccccc1 (stereo not given),inactive,–
C=CC1CC2C=CC1C2 (stereo not given),inactive,–
CO[C@@H]1[C@H](OC(=O)/C=C/C=C/C=C/C=C/C(=O)O)CC[C@]2(CO2)[C@H]1[C@@]1(C)O[C@@H]1CC=C(C)C,inactive,–
CC(=O)OC[C@H]1O[C@@H](n2ncc(=O)[nH]c2=O)[C@H](OC(C)=O)[C@@H]1OC(C)=O,inactive,–
O=C(O)C1(C(=O)Nc2ccc(Cl)cc2Cl)CC1,inactive,–
CN(C)CCOC(c1ccccc1)c1ccc(Br)cc1 (stereo not given),inactive,–
CC(=O)c1ccc2c(c1)N(CCCN(C)C)c1ccccc1S2,inactive,–
CCCCC/C=C\C/C=C\CCCCCCCC(=O)NC(C)c1ccccc1 (stereo not given),inactive,–
CCC(CC)Nc1ccc(C)c(C)c1,inactive,–
COc1ccc(-c2nc3ccc(C4=NNC(=O)CC4C)cc3[nH]2)cc1 (stereo not given),inactive,–

Structure (SMILES),Potency,"activity change, negative = cytotoxic"
CCC(=O)O[C@]1(C(=O)CCl)[C@@H](C)C[C@H]2[C@@H]3CCC4=CC(=O)C=C[C@]4(C)[C@@]3(F)[C@@H](O)C[C@@]21C,inactive,–
Cc1ccccc1S(=O)(=O)O,inactive,–
Cc1cc(N)c2cc(NC(=O)Nc3ccc4nc(C)cc(N)c4c3)ccc2n1,inactive,–
COc1cccc(N(C)C(=S)Oc2ccc3c(c2)CCCC3)n1,inactive,–
CC(C)OC(=O)C(C)N(C(=O)c1ccccc1)c1ccc(F)c(Cl)c1 (stereo not given),inactive,–
Clc1ccc2c(c1)CCc1cccnc1C2=C1CCNCC1,26.8 µM (active),–
O=C1C(O)=C(O)C(=O)C(O)=C1O,inactive,–
CC(C)(C)OCC1CO1 (stereo not given),inactive,–
Nc1cccc([N+](=O)[O-])c1,inactive,–
CN1CCN(C(c2ccccc2)c2ccccc2)CC1,inactive,–
O=[N+]([O-])c1cccc(S(=O)(=O)O)c1,inactive,–
CC(C)Nc1ccc(NC(C)C)c2c1C(=O)c1ccccc1C2=O,inactive,–
CCCCCCCC/C=C\CCCCCCCC(=O)OCC,inactive,–
CN1CCC(N(Cc2cccs2)c2ccccc2)CC1,inactive,–
CCO[C@H](Cc1ccc(OCCc2ccc(OS(C)(=O)=O)cc2)cc1)C(=O)O,inactive,–
Nc1ncn([C@H]2C[C@H](O)[C@@H](CO)O2)c(=O)n1,inactive,–
OCCN1CCN(CCCN2c3ccccc3C=Cc3ccccc32)CC1,inactive,–
CCCCCCCCCCCc1ccccc1,inactive,–
CCCCCCCCCCCCCCCCOS(=O)(=O)O,inactive,–
COC(=O)C1=C(C)NC(COC(N)=O)=C(C(=O)OC(C)C)C1c1cccc(Cl)c1Cl (stereo not given),19 µM (active),–
